The values that follow come from PubChem BioAssay (EPA / NIEHS).

“And” between values parts separate entries of the source, which are not always exact repeats. Identical values can stand only once. The source holds several records for some structures; these can differ, active in one and inactive in another. The source made the active and inactive calls. Rule for the calls: active = hit-call score of the fitted dose curve at least 0.9, where 1 is the maximum; inactive = score below 0.9.

Read-out in experiment [1]: Interferon-gamma inducible Protein 10 (IP10), CXCL10 (gene 3627)
The experiment in a line: BSK_hDFCGF_IP10: BioMAP Diversity Plus: hDFCGF Assay for Interferon-gamma inducible Protein 10 (IP10) Biomarker Activity (AID 2283053). Conditions: primary human foreskin fibroblasts; actives raise or lower the signal. The method in brief: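 Chemical-treated human skin fibroblasts (primary) were sampled at 24 h for IP-10 by ELISA. Both increases and decreases relative to DMSO were scored.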

Read-out in experiment [2]: Urokinase-type plasminogen activator receptor (uPAR), PLAUR (gene 5329)
Description: BSK_CASM3C_uPAR: BioMAP Diversity Plus: CASM3C Assay for Urokinase-type plasminogen activator receptor (uPAR) Biomarker Activity (AID 2283054).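 Note: cell-surface uPAR protein level quantified by ELISA.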 Conditions: primary human coronary artery smooth muscle cells; actives raise or lower the signal.

Read-out in experiment [3]: Vascular cell adhesion molecule 1 (VCAM1), VCAM1 (gene 7412)
Description: BSK_CASM3C_VCAM1: BioMAP Diversity Plus: CASM3C Assay for Vascular cell adhesion molecule 1 (VCAM1) Biomarker Activity (AID 2283055).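 Note: VCAM-1 protein level quantified by ELISA on the cells.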 As to conditions: primary human coronary artery smooth muscle cells; actives raise or lower the signal.

Read-out in experiment [4]: Collagen III, COL3A1 (gene 1281)
The experiment in a line: BSK_hDFCGF_CollagenIII: BioMAP Diversity Plus: hDFCGF Assay for Collagen III Biomarker Activity (AID 2283056). Conditions: primary human foreskin fibroblasts; actives raise or lower the signal. The method in brief: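 Human foreskin primary fibroblasts were exposed to test chemicals for 24 h, after which collagen III was quantified by ELISA. Activity was fitted bidirectionally against DMSO as negative control and baseline.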

Read-out in experiment [5]: Epidermal growth factor receptor (EGFR), EGFR (gene 1956)
The experiment in a line: BSK_hDFCGF_EGFR: BioMAP Diversity Plus: hDFCGF Assay for Epidermal growth factor receptor (EGFR) Biomarker Activity (AID 2283057). Conditions: primary human foreskin fibroblasts; actives raise or lower the signal. The method in brief: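 Cell-based multiplexed assay in primary human foreskin fibroblasts. EGFR is read by ELISA 24 h after treatment and compared with DMSO controls.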

Read-out in experiment [6]: Interleukin-8 (IL8), CXCL8 (gene 3576)
The experiment in a line: BSK_hDFCGF_IL8: BioMAP Diversity Plus: hDFCGF Assay for Interleukin-8 (IL8) Biomarker Activity (AID 2283058). As to conditions: primary human foreskin fibroblasts; actives raise or lower the signal. The method in brief: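 hDFCGF human dermal fibroblasts; 24 h chemical exposure; IL-8 by ELISA; bidirectional curve fit vs DMSO baseline; gain or loss of signal scored.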

Experiment [7] in a line: BSK_hDFCGF_Proliferation: Cell Proliferation Assessment in the BioMAP Diversity Plus: hDFCGF Assay (AID 2283059).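 Note: curves fitted for both rise and fall of signal versus DMSO baseline.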 Conditions: primary human foreskin fibroblasts. The method in brief: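 Total protein read at 560 nm after 0.1% SRB staining of TCA-fixed human skin fibroblasts, […]. Activity is fitted in both directions relative to DMSO as baseline.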

Read-out in experiment [8]: Macrophage colony-stimulating factor (MCSF), CSF1 (gene 1435)
Description: BSK_hDFCGF_MCSF: BioMAP Diversity Plus: hDFCGF Assay for Macrophage colony-stimulating factor (MCSF) Biomarker Activity (AID 2283060). Conditions: primary human foreskin fibroblasts; actives raise or lower the signal. A digest of the protocol:
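Human foreskin primary fibroblasts were treated with test chemical for 24 h, and M-CSF was then measured by ELISA. Data were fitted bidirectionally against DMSO as the negative control and activity baseline.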

A short description of experiment [9]: BSK_hDFCGF_SRB: Viability Assessment in the BioMAP Diversity Plus: hDFCGF Assay (AID 2283061).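 Note: cells exposed to compound for 24 h before the read.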 As to conditions: primary human foreskin fibroblasts. A digest of the protocol: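 Human foreskin primary fibroblasts were treated with compound and assessed 24 h after dosing. Total protein was measured by sulforhodamine B staining (0.1% SRB after 10% TCA fixation, 560 nm read) as a cytotoxicity marker, with bidirectional fitting against DMSO baseline.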

Read-out in experiment [10]: Monokine induced gamma interferon (MIG), CXCL9 (gene 4283)
The experiment in a line: BSK_hDFCGF_MIG: BioMAP Diversity Plus: hDFCGF Assay for Monokine induced gamma interferon (MIG) Biomarker Activity (AID 2283063). Conditions: primary human foreskin fibroblasts; actives raise or lower the signal. A digest of the protocol:
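ELISA read-out of MIG from primary human dermal fibroblasts 24 h post-dosing. Gain or loss of signal fitted bidirectionally, DMSO as baseline.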

Read-out in experiment [11]: Matrix Metallopeptidase 1 (MMP1), MMP1 (gene 4312)
The experiment in a line: BSK_hDFCGF_MMP1: BioMAP Diversity Plus: hDFCGF Assay for Matrix Metallopeptidase 1 (MMP1) Biomarker Activity (AID 2283064). Conditions: primary human foreskin fibroblasts; actives raise or lower the signal. A digest of the protocol: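 MMP1 levels quantified by ELISA 24 h after dosing human dermal fibroblast cultures, with parallel SRB total-protein staining for overt cytotoxicity. Data fitted in both directions against DMSO baseline.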

Read-out in experiment [12]: Vascular cell adhesion molecule 1 (VCAM1), VCAM1 (gene 7412)
The experiment in a line: BSK_hDFCGF_VCAM1: BioMAP Diversity Plus: hDFCGF Assay for Vascular cell adhesion molecule 1 (VCAM1) Biomarker Activity (AID 2283065).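 For AC50: VCAM-1 protein level quantified by ELISA after 24 h chemical exposure.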 Conditions: primary human foreskin fibroblasts; actives raise or lower the signal. A digest of the protocol:
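Primary human foreskin fibroblasts (hDFCGF system) were dosed with chemical and VCAM-1 was measured by ELISA 24 h later. Bidirectional curve fitting used DMSO as negative control and activity baseline.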

Read-out in experiment [13]: Plasminogen activator inhibitor-1 (PAI1), SERPINE1 (gene 5054)
The experiment in a line: BSK_hDFCGF_PAI1: BioMAP Diversity Plus: hDFCGF Assay for Plasminogen activator inhibitor-1 (PAI1) Biomarker Activity (AID 2283066). Conditions: primary human foreskin fibroblasts; actives raise or lower the signal. A digest of the protocol:
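Human skin fibroblast cultures receive chemical for 24 h before PAI-1 is measured by ELISA; signal changes are fitted bidirectionally against DMSO-treated wells.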

Read-out in experiment [14]: Intercellular Adhesion Molecule 1 (ICAM1), ICAM1 (gene 3383)
Description: BSK_KF3CT_ICAM1: BioMAP Diversity Plus: KF3CT Assay for Intercellular Adhesion Molecule 1 (ICAM1) Biomarker Activity (AID 2283067). As to conditions: primary human keratinocytes with fibroblasts; actives raise or lower the signal. The method in brief: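 Human keratinocyte plus foreskin fibroblast primary co-culture was exposed to chemical for 24 h. ICAM-1 was then quantified by ELISA, and the data were fit bidirectionally against DMSO as the negative control and baseline.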

Experiment [15] is described as follows: BSK_KF3CT_SRB: Viability Assessment in the BioMAP Diversity Plus: KF3CT Assay (AID 2283069). As to conditions: primary human keratinocytes with fibroblasts. A digest of the protocol:
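Cytotoxicity was gauged by SRB staining (0.1% SRB, 10% TCA fixation, 560 nm) of parallel cultures at 24 h. The cells were primary human skin keratinocytes co-cultured with fibroblasts, and activity was fitted in both directions against DMSO.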

Read-out in experiment [16]: Interleukin-1 alpha (IL1a), IL1A (gene 3552)
The experiment in a line: BSK_KF3CT_IL1a: BioMAP Diversity Plus: KF3CT Assay for Interleukin-1 alpha (IL1a) Biomarker Activity (AID 2283070). Conditions: primary human keratinocytes with fibroblasts; actives raise or lower the signal. A digest of the protocol: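 IL-1a was detected by ELISA 24 h after chemical treatment of a co-culture of human skin keratinocytes and foreskin fibroblasts. Gain or loss of signal was fitted against the DMSO baseline.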

Read-out in experiment [17]: TIMP metallopeptidase inhibitor 2 (TIMP2), TIMP2 (gene 7077)
Description: BSK_KF3CT_TIMP2: BioMAP Diversity Plus: KF3CT Assay for TIMP metallopeptidase inhibitor 2 (TIMP2) Biomarker Activity (AID 2283071). As to conditions: primary human keratinocytes with fibroblasts; actives raise or lower the signal. The method in brief: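 Measurements come from ELISA detection of TIMP-2 at 24 hours in a dosed human keratinocyte and foreskin fibroblast co-culture. DMSO serves as negative control and baseline.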

Read-out in experiment [18]: Transforming growth factor beta 1 (TGFb1), TGFB1 (gene 7040)
Description: BSK_KF3CT_TGFb1: BioMAP Diversity Plus: KF3CT Assay for Transforming growth factor beta 1 (TGFb1) Biomarker Activity (AID 2283072). As to conditions: primary human keratinocytes with fibroblasts; actives raise or lower the signal. The method in brief:
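TGF-b1 ELISA on a 24 h dosed co-culture of human keratinocytes and foreskin fibroblasts; cytotoxicity tracked in parallel cultures by SRB staining.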

Read-out in experiment [19]: Interferon-gamma inducible Protein 10 (IP10), CXCL10 (gene 3627)
Description: BSK_KF3CT_IP10: BioMAP Diversity Plus: KF3CT Assay for Interferon-gamma inducible Protein 10 (IP10) Biomarker Activity (AID 2283068). Conditions: primary human keratinocytes with fibroblasts; actives raise or lower the signal. A digest of the protocol: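 Human keratinocyte plus foreskin fibroblast primary co-culture exposed to test chemical for 24 h; IP-10 measured by ELISA. Concentration-response fitted bidirectionally against DMSO control as baseline.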

Take `CCCCC(CC)COC(=O)CCCCC(=O)OCc1ccccc1` (stereo not drawn): the outcome in experiment [1], in [2], in [3], in experiment [4], in [5] and in experiment [6] was inactive. For the same compound, the outcome in experiment [7], in experiment [8], in experiment [9], in experiment [10], in [11] and in [12] was inactive. For the same compound, the result in [13], in experiment [14], in experiment [15], in experiment [16], in [17] and in experiment [18] was inactive.

In the case of `CCCCCCCC(=O)O`, the outcome in [1], in experiment [2], in experiment [3], in experiment [4], in experiment [5] and in experiment [6] was inactive. In addition, the outcome in experiment [7], in experiment [8], in experiment [9], in experiment [10], in [11] and in [12] was inactive. Further, the outcome in experiment [13], in experiment [14], in experiment [15], in experiment [16], in experiment [17] and in experiment [18] was inactive.

Consider `ClC1=C(Cl)C(Cl)(Cl)C(Cl)=C1Cl`, for which the AC50 (in general, the concentration at which the activity in the assay is half-maximal) in [1] is 9.62 µM (active); in [2], 6.99 µM (active); in experiment [3] it was 5.1 µM (active); in experiment [4], 14 µM (active); in [6], 17 µM (active); in experiment [7], 4.2 µM (active). Besides, the AC50 in experiment [8] was 9.09 µM (active); in experiment [9], 12.8 µM (active); in [10], 13.6 µM (active); in experiment [11], 13.9 µM (active); in experiment [12], 6.75 µM (active); in experiment [13], 8.9 µM (active). Further, the AC50 is 9.94 µM (active) in [14]; 7.42 µM (active) in experiment [15]; 7.98 µM (active) in experiment [16]; 11.8 µM (active) in experiment [17]; 9.02 µM (active) in experiment [18]. Besides, the outcome in experiment [5] was inactive.

Take `CC(=O)NC1(c2cccc(F)c2)CCN(CC[C@@]2(c3ccc(Cl)c(Cl)c3)CN(c3ccccc3)C(=O)CO2)CC1`: the AC50 in [1] was 28.2 µM (active); in [2], 16.6 µM (active); in experiment [4], 6.66 µM (active); in experiment [6], 25.9 µM (active); in experiment [7], 13.4 µM (active); in [8], 24.5 µM (active). The AC50 in [9] is 24.5 µM (active); in experiment [10] it was 31.8 µM (active); in [11] it was 30.2 µM (active); in experiment [12], 27 µM (active); in [13], 23.8 µM (active); in experiment [15] it was 25.1 µM (active). For the same compound, the outcome in experiment [3], in [5], in [14], in experiment [16], in [17] and in experiment [18] was inactive.

Consider `C[C@@H]1C[C@H]2[C@@H]3CCC4=CC(=O)C=C[C@]4(C)[C@@]3(F)[C@@H](O)C[C@]2(C)[C@@]1(O)C(=O)COP(=O)(O)O`, for which the AC50 in experiment [1] is 696 nM (active) and 895 nM (active); in experiment [3], 0.1 µM (active); in experiment [7], 30.3 µM (active); in experiment [8], 615 nM (active) and 730 nM (active); in [9], 3.28 µM (active); in [11], 1.42 µM (active) and 386 nM (active). For the same compound, in experiment [12], the AC50 is 8.68 µM (active). Moreover, the outcome in experiment [1], in experiment [2], in [3], in experiment [4], in [5] and in experiment [6] was inactive. The result in experiment [7], in [8], in experiment [9], in experiment [10], in [11] and in experiment [12] was inactive. Moreover, the outcome in [13], in experiment [14], in [19], in experiment [15], in experiment [16] and in experiment [17] was inactive. For the same compound, the result in experiment [18] was inactive.
